The list is not random: actives were taken first. Their share in the collection is about 19%.
HT1080 IDH1KD tx: qHTS for induction of synthetic lethality in tumor cells producing 2HG: qHTS for the HT-1080-IDH1KD cell line; AID 686971, 2013; Potency, µM (titrated, usually from 46.1 µM), for the others: at the highest dose activity, negative = toxicity, usual class: cytotoxic; HT-1080 IDH1 knockdown viability, ATP luminescence, 48 h; hit rate 2% among 360,000;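 note: potency is the fitted concentration of half-maximal effect; 0% = DMSO wells and -100% = cell-free medium wells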
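Luminescent ATP read-out (CellTiter-Glo, 10 min at room temperature) after 48 h compound exposure at 37 °C gave viability of IDH1-knockdown HT-1080 cells. Activity was normalised to DMSO and cell-free wells, then fitted as concentration-response curves.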
TDP1 cell CPT: qHTS for Inhibitors of human tyrosyl-DNA phosphodiesterase 1 (TDP1): qHTS in cells in presence of CPT. AID 686979, 2013. Potency, µM (doses to about 46.2 µM), inactives show top-dose activity change, negative = growth inhibition, usual class: inhibitors. chicken DT40 Tdp1-/-;hTDP1 cells + 20 nM CPT, ATP luminescence, 48 h. hit rate 12% among 420,000; note: potency is the fitted concentration of half-maximal effect; nearly all actives have a fitted effect of over 55% in size
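Cell growth measured by CellTiter-Glo luminescence after a minimum 48 h, 37 C compound exposure with 20 nM CPT in Tdp1-knockout DT40 cells stably expressing hTDP1, seeded 400/well; qHTS titration format.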
TDP1 cell noCPT: qHTS for Inhibitors of human tyrosyl-DNA phosphodiesterase 1 (TDP1): qHTS in cells in absence of CPT; DT40 Tdp1-/- hTDP1 cells, no CPT, ATP luminescence, 48 h; Potency, µM (titrated, usually from 46.2 µM), for inactives: top-dose activity change, negative = growth inhibition, actives largely listed as inhibitors; hit rate 15% among 420,000; note: potency is the fitted concentration of half-maximal effect; nearly all actives have a fitted effect of over 55% in size
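Camptothecin absent (DMSO only). Human TDP1-complemented DT40 knockout cells, 400 cells/well, 37 °C for minimum 48 hr; ATP measured via CellTiter-Glo, 30 min dark incubation, luminescence.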
IL1B secr inh: qHTS for Inhibitors of Inflammasome Signaling: IL-1-beta AlphaLISA Primary Screen; activity change, % at 57.5 µM; hit rate 4.7% among 360,000; THP-1 LPS/ATP IL-1B secretion, AlphaLISA, 16 h; stronger effect = lower value; in the data active = activity change below about -50%; inconclusive = mostly about -30% to -49%
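Secreted IL-1B measured by AlphaLISA bead assay after 16 h compound exposure of THP-1 cells; compounds (final up to 57.5 uM) added 1 h before LPS (250 ng/mL) and ATP (1.25 mM) stimulation; lower signal means less secretion.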
HT1080-NT tox: qHTS for induction of synthetic lethality in tumor cells producing 2HG: qHTS for the HT-1080-NT fibrosarcoma cell line | HT-1080-NT fibrosarcoma viability, CellTiter-Glo ATP luminescence, 48 h | Potency, µM (highest dose often 46.1 µM), for the others: top-dose activity, negative = less viability, usual class: cytotoxic | hit rate 1.6% among 360,000;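 note: NT is the 2HG producing partner of a matched IDH1 knockdown line; potency is the fitted concentration of half-maximal effect; 0% = DMSO-treated cells and -100% = media-only wells without cells; nearly all actives have a fitted effect of over 55% in size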
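Fibrosarcoma NT cells, 750 per well in 5% FBS RPMI, were exposed to compound for 48 hours. Viability: CellTiter-Glo luminescence.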
ELG1 DNA repair: qHTS screen for small molecules that inhibit ELG1-dependent DNA repair in human embryonic kidney (HEK293T) cells expressing luciferase-tagged ELG1 | HEK293T ELG1-luciferase reporter, luminescence, 16 h; DNA damage induced by 5-fluorouridine | Potency, µM (top dose mostly 46.1 µM), for inactives: at the highest dose activity change, negative = inhibition, actives largely listed as inhibitors | hit rate 2.3% among 330,000 | AID 504467, 2011; note: potency is the fitted concentration of half-maximal effect; nearly all actives have a fitted effect of over 55% in size
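Cells (2,000 per well) received 5-fluorouridine plus test compound or DMSO and were incubated 16 hr at 37 °C, 5% CO2. Luciferase activity was read by luminescence 30 min after ONE-Glo addition; signal suppression marked inhibition of damage-induced ELG1 function.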
Active calls of the source: *; ? = inconclusive; / = not tested or not shown; [ ] = remark or other dose. Unless noted, calls come from the whole dose curve; as a rule, active = well fitted curve in the direction sought with a large enough effect; inconclusive = small, poorly fitted or top-dose-only effect, or another doubt; inactive = no such curve, though single readings can be large; an effect the other way counts as inactive or inconclusive. Unless noted, % is set by controls: 0 for no effect and ±100 for the full control effect.

SMILES	HT1080 IDH1KD tx	TDP1 cell CPT	TDP1 cell noCPT	IL1B secr inh	HT1080-NT tox	ELG1 DNA repair
COc1ccc(-n2nnnc2SCC(=O)c2ccc3c(c2)OCCO3)c(OC)c1	23%	?	13µM*	-2	7%	-9%
Cc1ccc(S(=O)(=O)NCCS(=O)(=O)N2CCN(c3ccc(F)cc3)CC2)cc1	1%	?	12µM*	3	1%	0%
CCN(C(=O)Cn1c(=O)n(CC2CCC(C(=O)NC)CC2)c(=O)c2sccc21)c1ccccc1 (stereo not given)	/	-27%	-28%	/	/	/
Cn1c(=O)n(C)c2cc(N3CCOCC3)c(NS(=O)(=O)c3ccc(Cl)cc3)cc21	/	?	13µM*	/	/	/
COc1ccc(-c2ccc(/C=N/N3C(=O)C4C5C=CC(C6CC56)C4C3=O)o2)c([N+](=O)[O-])c1 (stereo not given)	5%	?	23µM*	-1	-9%	18µM*
CCN(CC(=O)Nc1ccc(Br)cc1)C(=O)Cc1cccc(F)c1	-2%	3%	-25%	-2	-1%	-14%
CC(=O)N1c2ccc(S(=O)(=O)NCCC(=O)Nc3ccc(Cl)cc3)cc2CC1C (stereo not given)	2%	18µM*	?	3	7%	/
O=C(C1=C[C@H](c2ccccc2)C[C@H](OCCCCO)O1)N1CCN(Cc2ccc3c(c2)OCO3)CC1	7%	?	-34%	-9	0%	-9%
NC(CO)(CO)CO	/	-5%	-9%	/	/	/
CCC1C(=O)NCCN1Cc1ccc2c(c1)CN(Cc1ccc(OC)cc1OC)CCO2 (stereo not given)	/	15%[9.04 µM]	?	/	/	/
CN(Cc1ccco1)c1cc(-c2ccc3c(c2)OCO3)ncn1	/	-21%	-23%	/	/	/
Cc1ccc(-c2nc3ccccc3[nH]2)cc1NC(=O)COc1ccccc1[N+](=O)[O-]	/	15µM*	?	/	/	/
O=C(CN1CCN(Cc2ccccc2)CC1)Nc1cccc(Cl)c1Cl	3%	?	21µM*	-19	3%	/
NNC(=O)c1cc2c(s1)-c1cc(Cl)ccc1SC2	?	?	?	46	?	?
COc1cccc(/C=N/N2CCN(C3c4ccccc4-c4ccccc43)CC2)c1O	1%	?	16µM*	-6	-2%	?
CCOC(=O)C1=C[C@@H](C(C)(C)C)N(S(=O)(=O)c2ccc(C)cc2)[C@H]1c1ccccc1	?	?	?	19	?	/
CCCN(C)C1CN(Cc2cn(CCCC(=O)OC)nn2)S(=O)(=O)C1 (stereo not given)	?	-12%	-10%	55	16%	/
N#Cc1cccc(NC(=O)Cn2cnc(S(=O)(=O)N3CCCCC3)c2)c1	-9%	8%	-17%	0	3%	0%
O=C(c1ccc(F)cc1F)N1CCCc2ccccc21	0%	-30%	?	-6	-4%	2%
C(=C\c1ccccc1)/CN1CCN(C(c2ccnc3ccccc23)c2nnnn2-c2ccc3c(c2)OCCO3)CC1 (stereo not given)	?	16µM*	21µM*	0	?	/
OCC1(Cc2ccccc2C(F)(F)F)CCN(Cc2ccccc2)CC1	-13%	?	?	-61*	-24%	-2%
CCCCN(CCCNC(=O)c1cc(Nc2ccc(OC)c(OC)c2)nc2ccccc12)Cc1ccccc1	/	16µM*	21µM*	/	/	/
C=CCN=c1scc(-c2ccccc2)n1/N=C/c1ccccn1	18µM*	1.8µM*	1.3µM*	?	18µM*	?
CCC1CCc2sc(C(=O)NC3CCN(Cc4ccccc4)CC3)cc2C1 (stereo not given)	-28%	21µM*	13µM*	-74*	-10%	-15%
Cc1ccc2nc(-c3ccc(SCC(=O)Nc4ccc5c(c4)OCCO5)nc3)[nH]c2c1	-5%	?	-59%	-15	6%	?
SMILES	HT1080 IDH1KD tx	TDP1 cell CPT	TDP1 cell noCPT	IL1B secr inh	HT1080-NT tox	ELG1 DNA repair
CCOc1ccc2nc(SCC(=O)Nc3ccc4c(c3)OCO4)sc2c1	-2%	?	?	43	-8%	-1%
O=C(CSc1ncn[nH]1)Nc1ccc(S(=O)(=O)Nc2ncccn2)cc1	-1%	-1%	-8%	-4	-2%	4%
COc1ccc(-n2c(-c3cc(-c4ccccc4)sc3N)n[nH]c2=S)cc1	?	?	16µM*	78	16µM*	10%
O=c1[nH]c(/C=C/c2ccccc2Cl)nc2ccccc12	-1%	16µM*	?	-3	-3%	?
Cc1noc(C)c1C(=O)N1CCC1(C)C(=O)NS(=O)(=O)Cc1cccc(Cl)c1 (stereo not given)	13%	-9%	-1%	0	25%	/
COC(=O)[C@@]12C[C@@H](CC(=O)NCc3ccc(C)o3)C(=O)N(Cc3ccco3)C1=CCC(C)(C)C2	-11%	?	?	-11	1%	/
O=C(Cc1ccccc1)c1c[nH]c(C(=O)NCc2ccncc2)c1	5%	10%	20%	8	-3%	-6%
Cc1cccc2c(=O)cc(CSc3ccccc3NC(=O)C(C)(C)C)[nH]c12	/	-16%	-5%	/	/	/
Cc1cc(C)c(C)c(S(=O)(=O)Nc2ccc3cn[nH]c3c2)c1C	-27%	?	21µM*	6	-20%	-21%
C/C(=N\NC(=O)c1ccccc1O)c1ccc(Br)s1	15µM*	15µM*	?	-10	?	?
O=C(CNC(=O)c1ccco1)Nc1ccc(Cl)cc1	17%	-1%	2%	-14	20%	?
c1cc(-c2ccsc2)n2cnnc2c1	2%	-10%	-3%	13	0%	/
CN1C(=O)C(O)(C2COC(C)(C)CC2=O)c2ccccc21 (stereo not given)	17%	15µM*	9.2µM*	32	18%	1%
Nc1[nH]c(C(=O)c2ccccc2)c(-c2ccccc2C(F)(F)F)c1C(=O)NCCc1c[nH]c2ccccc12	?	?	?	-1	?	/
C=CCn1c(-c2ccc(S(=O)(=O)N3CCOCC3)cc2)csc1=Nc1ccccc1	-17%	6.5µM*	6.5µM*	?	-13%	0%

Assay outcomes (PubChem)
